# PubChem BioAssay (NCI)
# The panel holds about 83,000 compounds, 20% with a hit somewhere; the sample as a whole holds those more often.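 Step 1: grow cells in 96-well plates. Step 2: add test compound at a single concentration. Step 3: incubate 48 h. Step 4: record percent growth.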 Unmarked numbers belong to inactive results. Active and inactive are the calls of the source. Rule for the calls: active = growth percent below 10; inactive = the rest.
# Tests used:
# Experiment in all cases: NCI-60 one-dose screen, 48 h (100 = growth as untreated, 0 = no growth, -100 = all killed)
# Settings in all cases: 10 µM unless noted
# SK-MEL-2 melanoma = test system: SK-MEL-2 melanoma
# EKVX NSCLC = test system: EKVX NSCLC
# SN12C renal = test system: SN12C renal
# UO-31 renal = test system: UO-31 renal
# TK-10 renal = test system: TK-10 renal
# ACHN renal = test system: ACHN renal
# CAKI-1 renal = test system: CAKI-1 renal
# A498 renal = test system: A498 renal
# CCRF-CEM leukemia = test system: CCRF-CEM leukemia
# MOLT-4 leukemia = test system: MOLT-4 leukemia
# SR leukemia = test system: SR leukemia
# RPMI-8226 leukemia = test system: RPMI-8226 leukemia
# OVCAR-8 ovarian = test system: OVCAR-8 ovarian
# OVCAR-5 ovarian = test system: OVCAR-5 ovarian
# OVCAR-4 ovarian = test system: OVCAR-4 ovarian
# SK-OV-3 ovarian = test system: SK-OV-3 ovarian
# IGROV1 ovarian = test system: IGROV1 ovarian
# HS 578T breast = test system: HS 578T breast
# NCI/ADR-RES ovarian = test system: NCI/ADR-RES ovarian
# OVCAR-3 ovarian = test system: OVCAR-3 ovarian
SMILES,growth (SK-MEL-2 melanoma),growth (EKVX NSCLC),growth (SN12C renal),growth (UO-31 renal),growth (TK-10 renal),growth (ACHN renal),growth (CAKI-1 renal),growth (A498 renal),growth (CCRF-CEM leukemia),growth (MOLT-4 leukemia),growth (SR leukemia),growth (RPMI-8226 leukemia),growth (OVCAR-8 ovarian),growth (OVCAR-5 ovarian),growth (OVCAR-4 ovarian),growth (SK-OV-3 ovarian),growth (IGROV1 ovarian),growth (HS 578T breast),growth (NCI/ADR-RES ovarian),growth (OVCAR-3 ovarian) [%]
CN1CCN(Cc2ccc(NC(=O)c3cncc(C#Cc4cnc5ccc(NCCO)nn45)c3)cc2C(F)(F)F)CC1,-89% (active),-0.668% (active),1.09% (active),58.4%,-16.3% (active),8.5% (active),-3.82% (active),-94.3% (active),9.38% (active),3.21% (active),4.47% (active),-15.2% (active),1.73% (active),5.23% (active),-9.76% (active),-10.5% (active),-1.21% (active),-13.3% (active),81.1%,
CNC(=O)c1cc(N2CCc3cc(NC(=O)Nc4ccc(N5CCOCC5)c(C(F)(F)F)c4)ccc32)ccn1,45.6%,59.6%,15%,16.9%,80.8%,26.3%,44.3%,60%,25.1%,22.9%,14.4%,16%,23.5%,57.4%,41.4%,80%,37.3%,-0.517% (active),16.8%,
C#C[C@]1(O)CC[C@H]2[C@@H]3CC=C4c5sc(Nc6ccc(C)cn6)nc5CC[C@]4(C)[C@H]3CC[C@@]21C,-25.1% (active),-21.7% (active),45.9%,-63.7% (active),18.6%,17.4%,-74.1% (active),-26.5% (active),10.6%,-42.3% (active),-15% (active),-32% (active),25.3%,22.2%,42.8%,-44.8% (active),29.4%,-11.9% (active),20.3%,34
O=C(CCCCCCNC(=O)c1csc(Br)n1)NO,57.3%,53.3%,73.4%,22.7%,-3.87% (active),13.9%,21%,-4.04% (active),16.1%,17.4%,23.9%,2.81% (active),23.5%,20.2%,69.6%,56.3%,36.4%,58.3%,9.08% (active),
O=C1[C@@H]2Cc3c([nH]c4ccccc34)[C@@H](c3ccc(Cl)cc3)N2C(=O)CN1C1CCN(Cc2c(F)cccc2F)CC1,67.6%,40.1%,38.5%,24.2%,52.5%,28%,24.6%,60%,19.8%,8.27% (active),-4.42% (active),12.5%,43.7%,59.4%,44.8%,68.5%,25.6%,53.8%,42.5%,
C1=CC(c2nn3c(-c4ccccc4)nnc3s2)=Cc2ccccc2O1,74.7%,88.5%,78.9%,53.4%,116%,76.7%,47.6%,67.5%,27.9%,39.2%,11.9%,35.6%,65.5%,87.6%,73.7%,106%,64.3%,61.1%,85.2%,
CSc1ccc(C(=NNS(=O)(=O)c2ccc(C)cc2)c2ccc(Cl)cc2)cc1,95.9%,98.2%,92.7%,81.8%,104%,105%,86.2%,96.5%,97.7%,98.6%,114%,97.8%,99.5%,94.3%,102%,111%,96.8%,101%,98.2%,
O=C1[C@H]2Cc3c([nH]c4ccccc34)[C@H](c3ccc(Br)cc3)N2C(=O)CN1C1CCN(CC2CCCCC2)CC1,109%,83.8%,73.7%,45.3%,121%,80.4%,52.8%,79.3%,49.1%,38.5%,-12.7% (active),43.2%,85.4%,106%,82.7%,87.9%,82.2%,78%,75.2%,
Cn1cc(-c2nn3cc(-c4ccncc4)nc3s2)c2cc(F)ccc21,99.8%,72.9%,88.6%,55.1%,155%,84%,63.4%,96.3%,16%,37.3%,1.87% (active),55.3%,58.6%,100%,72.8%,92.7%,64.9%,86.7%,78.7%,
Oc1[nH]c2ccc(Cl)cc2c1N=Nc1nc(N=Nc2c(O)[nH]c3ccc(Cl)cc23)nc(N2CCOCC2)n1,65.3%,85.2%,43.9%,78.7%,118%,74.5%,72%,21.6%,20.3%,62.5%,29.2%,36.4%,50.1%,95.1%,78.7%,55.5%,55%,-7.82% (active),98.1%,52.7
N#C/C(=C\c1cccc2c1OCO2)C(=O)Nc1sc2c(c1C#N)CCCC2,106%,87.8%,98.3%,82.6%,120%,109%,86.1%,98.6%,108%,102%,90.3%,101%,105%,101%,108%,98.5%,100%,102%,106%,
CCN(CC)c1ccc(/C=N/NC(=O)c2ccc(S(N)(=O)=O)cc2)cc1,38.7%,23.6%,35.9%,13.3%,42.9%,14.6%,23%,44.3%,15.4%,14.2%,14.1%,34.3%,14.6%,46.7%,30.4%,35.5%,19.9%,64.1%,53.8%,
CNC(=O)c1cc(-n2ccc3cc(NC(=O)Nc4ccc(N5CCN(C)CC5)c(C(F)(F)F)c4)ccc32)ccn1,87.2%,84.5%,94.6%,42%,121%,77.4%,85.8%,87.9%,7.32% (active),-12.8% (active),-32.6% (active),-11.2% (active),97.7%,90%,84.5%,105%,91.9%,67%,98%,
CCN1CCN(c2ccc(NC(=O)Nc3ccc4c(ccn4-c4ccnc(C(=O)NC)c4)c3)cc2C(F)(F)F)CC1,94.8%,86.3%,90.8%,71%,113%,74.7%,79.3%,81.1%,7.75% (active),10.9%,-2.78% (active),8.67% (active),98.4%,89%,87%,80.6%,79.3%,34.6%,86.5%,
COc1ccc2c(c1)c(-c1nn3cc(-c4ccncc4)nc3s1)cn2C,104%,77.6%,84.3%,53.3%,130%,71.4%,50.6%,83.7%,43.9%,47.2%,-3.79% (active),61.4%,71.7%,102%,82.3%,93.6%,70.3%,86.9%,69.8%,
